In PMC3795721, “Screening for Protein-DNA Interactions by Automatable DNA-Protein Interaction ELISA”:

Biological target: AT4G31550 (Arabidopsis thaliana, UniProt Q9SV15 228-325)
Test: DPI-ELISA; DPI-ELISA, streptavidin 384-well plate, 1-2 pmol biotinylated dsDNA per well, crude native E. coli extract, anti-His detection; buffer as in Brand et al. [46],; high values mean tight binding
Details: tags: C-terminal His (pET-DEST42); label: 5' biotin on forward strand; dsDNA, one strand shown

Sequence of AT4G31550 (Q9SV15 228-325): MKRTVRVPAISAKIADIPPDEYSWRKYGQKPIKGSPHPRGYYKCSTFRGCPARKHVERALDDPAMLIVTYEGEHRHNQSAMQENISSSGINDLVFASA

Sequence	binding signal [absorbance]
AAAAAACCGATCATCACATATCACTGAAAA	0.58 ± 0.141
AAAAAAGAGTGGTTTATTAATGTATAAAAA	0.74 ± 0.184
AAAAAATTGCCGTCATAATTGTGGTAAAAA	0.59 ± 0.0849
AAAAAATTTGGTCTTCGTCCTCGCTTAAAA	0.9 ± 0.0707
AAAAAAGTCCCGCGCTAAGCTTTAAAAAAA	0.615 ± 0.106
AAAAAAATCAGCCTGACTCTGGGCGTAAAA	0.71 ± 0.141
AAAAAAGTTGCCGACGATTGCGGGTTAAAA	0.735 ± 0.163
AAAAAACTCCCTCTCCTCTGTCTTCCAAAA	0.635 ± 0.106
AAAAAACAACTTGGAGGATTTACAGCAAAA	0.73 ± 0.141
AAAAAACCCTACATCGCATATAAGAGAAAA	0.675 ± 0.0212
AAAAAATTAGGACCATCCCCACTAGGAAAA	0.69 ± 0.0707
AAAAAATTAGCTTATCCTTGCTTGTGAAAA	0.655 ± 0.134
AAAAAAAATCTTAGCTCTATCTCATCAAAA	0.68 ± 0.113
AAAAAACCAACTCTCTTTCGGACTATAAAA	0.67 ± 0.156
AAAAAAGGGCGAGCGCTGGATCCACAAAA	0.505 ± 0.106
AAAAAAGCGTAAGCCTTGACAGTCGTAAAA	0.725 ± 0.106
AAAAAATTTTGTTTTTGCTTTTCCTTAAAA	0.38 ± 0.0566
AAAAAACTCGACATAGAATGCGGAAAAAAA	0.655 ± 0.106
AAAAAAGGCCGTTGGACCTCGGTCTAAAAA	0.66 ± 0.0707
AAAAAAGGTCCAGTCCACGTCATCAGAAAA	1.84 ± 0.431
AAAAAAAATACTGCGCACTTGCACTCAAAA	0.6 ± 0.127
AAAAAATGTATTCGTGTCCACTCCATAAAA	0.53 ± 0.0707
AAAAAACCCGTTCTACCTTATTCCTGAAAA	0.525 ± 0.106
AAAAAAGGGTCGCTGTGAGCTCATGAAAAA	0.575 ± 0.12
